A short description of assay [1]: reducers of endogenous Her2 protein level, primary screen, SKBR3 breast tumor cells, AlphaScreen, ATP viability (AID 461;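 active = Her2 level under about 52% in both replicate screens, with viability over 70% of control, limit read from the data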;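 as to Her2 level: lower value means less Her2 protein in the cells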;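 as to viability: percent of carrier control wells set as 100% viability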). The conditions noted are these: 18-24 h, measured here: SKBR3 viability, ATP luminescence, at 10 µM.
In assay [2] the target is Receptor tyrosine-protein kinase erbB-2 (Homo sapiens) (UniProt P04626). Described as above. The conditions noted are these: 18-24 h, at 10 µM, stronger effect = lower value.
A short description of assay [3]: SK-BR-3 cell growth inhibitors, pilot screen, 24 h, human (AID 572;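 active = viability at or below 10% of carrier control in both of two separate runs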;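 also: compound exposure lasted between 18 and 24 h rather than exactly 24 h; 100% = carrier-treated control wells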). The settings on record: SK-BR-3 viability, CellTiter-Glo luminescence, at 10 µM, stronger effect = lower value. (In ATP-based viability assays light output follows the ATP content of the culture.)
Assay [4] in a line: HUVEC growth inhibition – cell-based, human, primary screen (AID 575;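 active = viability at or below 30% in both replicate assays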;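 also: 100% = median of untreated cell wells with 0.1% DMSO on each plate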). The settings on record: HUVEC proliferation, CellTiter-Glo luminescence, 72 h; at 10 µM; stronger effect = lower value.
Assay [5] in a line: growth inhibitors of H69AR lung tumor, primary screen, human, duplicate replicates (AID 580;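 active = viability at or under a set limit in both replicates, limit being median viability minus 3 SD, cut at about 48% in these data, passing the limit was not always enough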;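 also: 100% = mean luminescence of untreated wells and 0% = no signal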). The conditions noted are these: H69AR lung tumor cells viability, ATP luminescence, 72 h; at 10 µM; stronger effect = lower value.
Assay [6] can be described thus: reversal of MRP1-mediated doxorubicin resistance, pilot screen, H69AR cells, doxorubicin co-treatment (AID 601;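 active = viability loss from added drug above about 55%, and viability with drug at most 40%, in both replicates, limit read from the data, passing the limit was not always enough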). The settings on record: CellTiter-Glo, 72 h, at 10 µM; for differential viability (reversal): stronger effect = higher value.
A short description of assay [7]: 384-well plate pilot, post-Golgi transport modulator project, inhibition of yeast transport mutant growth (AID 636; in the data active = inhibition above about 31%). The settings on record: absorbance 615 nm, about 18 h, stronger effect = higher value.
A short description of assay [8]: growth suppression of yeast trafficking mutant, preliminary HTS, modulators of trafficking downstream of Golgi apparatus project, 1536-format plate, OD 615 nm (AID 637; in the data active = inhibition above about 30%). The conditions noted are these: yeast transport mutant growth, absorbance 615 nm, 18 h; stronger effect = higher value.
Assay [9] can be described thus: OD615 S. cerevisiae growth inhibition, permissive medium, pilot counter-assay, permissive growth control for S. cerevisiae lifespan shortening project (AID 705;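 active = growth inhibition above 25% in both replicates, a cutoff set 3 SD above the mean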). The conditions noted are these: OD615, 24 h, at 10 µM, stronger effect = higher value.
Assay [10] is described as follows: Restrictive medium S. cerevisiae growth inhibition, OD615, pilot screen of yeast lifespan reduction project, restrictive growth control (AID 706;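 active = growth inhibition above a set limit, 3 SD over mean compound inhibition, in both replicates, cut at about 43% in these data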;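 also: modified DeaD lifespan yeast strain shifted to restrictive glucose medium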). The settings on record: OD615, 48 h, at 10 µM, stronger effect = higher value.
A short description of assay [11]: viability gain of MRP-1-high H69AR cells under doxorubicin, pilot screen, MRP-1 activator project, CellTiter-Glo, duplicate (AID 807;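 active = viability increase at or above a cutoff of the median across tested compounds plus 3 SD, cut at about 8.5% in these data, passing the limit was not always enough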;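 also: compound pretreatment 18-22 h then 72 h combined with doxorubicin; 0% = doxorubicin alone and 100% = vehicle without doxorubicin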). The conditions noted are these: H69AR viability with doxorubicin, CellTiter-Glo luminescence; at 10 µM; stronger effect = higher value.
Assay [12] can be described thus: growth suppression of beta-catenin knockout HCT116, pilot screen, human colon tumor cells (AID 823;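 active = cell viability at or below a set limit in both duplicate runs, the limit being the all-compound median minus 4 SD, cut at about 23% in these data, passing the limit was not always enough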;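 also: 0% = wells killed by 20 µM Hyamine and 100% = untreated DMSO cell wells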). The conditions noted are these: CellTiter-Glo, 60 h, at 10 µM, stronger effect = lower value.
A short description of assay [13]: growth suppression of PTEN-deleted HCT116, pilot screen, cell-based, HCT116 clonal line, CellTiter-Glo (AID 824;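 active = viability at or below 27.92% in each of two runs, the all-compound median minus 4 SD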;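 also: 0% = 20 µM Hyamine control and 100% = vehicle cell control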). The settings on record: 60 h, at 10 µM, stronger effect = lower value.
Assay [14] is described as follows: inhibitors of the yeast RAM network, pilot screen, dse1pr::URA3 reporter, 5-FOA selection (AID 869).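 Also: 0% = DMSO wells with no growth and 100% = 10 µM 1-NA-PP1 with full growth; RAM network block rescues cells from 5-FOA so hits raise OD615 growth.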 The conditions noted are these: S. cerevisiae dse1pr::URA3 5-FOA growth, OD615, 2 d; at 10 µM; stronger effect = higher value; strain carries analog-sensitive mutant Cbk1 kinase.
A short description of assay [15]: RAM signaling pathway blockade in yeast – S. cerevisiae, Pdr1DBD-CYC8 efflux-inhibited sensitized strain, primary screen (AID 1298;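 active = RAM network inhibition above 8.4% in each of two replicates, 3 SD over the compound average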;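 also: 0% = DMSO untreated cells without growth and 100% = 10 µM 1-NA-PP1 full growth; higher means more yeast growth rescued from 5-FOA killing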). The conditions noted are these: S. cerevisiae cbk1-as DSE1-URA3 strain, 5-FOA growth OD615, 2 d; at 50 µM; stronger effect = higher value.
Setting [16] is: H69AR cells + 2 uM doxorubicin, measured here: viability with 2 uM doxorubicin, stronger effect = lower value.
Where [17] appears, read: H69AR cells, compound alone cytotoxicity.

Records with an inconclusive call do not appear. Active and inactive are the calls of the source.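 The calls were made as follows, unless noted: active = inhibition over a set limit, the all-compound mean plus 3 SD, in both replicate runs; inconclusive = over that limit in just one replicate run; inactive = at or under that limit in both runs.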

Receptor tyrosine-protein kinase erbB-2 (Homo sapiens), sequence (P04626 whole entry, looked up): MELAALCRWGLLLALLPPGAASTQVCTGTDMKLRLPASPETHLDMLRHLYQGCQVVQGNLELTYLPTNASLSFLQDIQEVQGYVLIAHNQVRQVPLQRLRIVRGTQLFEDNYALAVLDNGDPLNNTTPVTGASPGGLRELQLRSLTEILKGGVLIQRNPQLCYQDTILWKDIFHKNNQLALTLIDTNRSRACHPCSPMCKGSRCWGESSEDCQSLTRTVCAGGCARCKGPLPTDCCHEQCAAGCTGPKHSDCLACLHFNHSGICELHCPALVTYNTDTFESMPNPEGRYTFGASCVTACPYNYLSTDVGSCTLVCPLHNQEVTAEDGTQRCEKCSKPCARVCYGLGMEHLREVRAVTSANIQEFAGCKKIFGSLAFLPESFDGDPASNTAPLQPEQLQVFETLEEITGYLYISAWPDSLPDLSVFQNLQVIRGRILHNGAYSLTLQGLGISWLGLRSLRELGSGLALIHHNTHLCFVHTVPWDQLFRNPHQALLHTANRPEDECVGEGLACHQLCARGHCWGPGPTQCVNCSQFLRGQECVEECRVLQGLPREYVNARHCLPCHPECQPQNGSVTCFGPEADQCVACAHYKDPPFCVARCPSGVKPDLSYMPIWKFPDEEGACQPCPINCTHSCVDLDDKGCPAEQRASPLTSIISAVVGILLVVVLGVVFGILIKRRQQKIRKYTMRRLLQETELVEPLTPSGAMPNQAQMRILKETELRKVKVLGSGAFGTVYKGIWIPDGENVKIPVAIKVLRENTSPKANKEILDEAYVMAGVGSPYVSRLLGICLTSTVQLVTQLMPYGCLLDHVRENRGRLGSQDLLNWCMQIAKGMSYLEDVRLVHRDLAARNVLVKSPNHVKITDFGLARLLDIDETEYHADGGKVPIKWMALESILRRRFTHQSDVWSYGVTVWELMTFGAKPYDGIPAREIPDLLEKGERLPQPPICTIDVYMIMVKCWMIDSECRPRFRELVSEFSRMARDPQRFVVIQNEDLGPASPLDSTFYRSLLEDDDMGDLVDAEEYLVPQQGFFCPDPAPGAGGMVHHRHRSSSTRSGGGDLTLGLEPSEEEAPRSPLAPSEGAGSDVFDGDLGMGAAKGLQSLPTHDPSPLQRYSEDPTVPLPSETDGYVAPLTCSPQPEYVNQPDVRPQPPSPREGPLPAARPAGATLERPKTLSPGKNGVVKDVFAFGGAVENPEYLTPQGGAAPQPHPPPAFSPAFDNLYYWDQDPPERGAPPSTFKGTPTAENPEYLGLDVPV

Take `COc1cc(NC(=O)CN(c2cc(C)cc(C)c2)S(=O)(=O)c2c(C)noc2C)cc(OC)c1`: the viability – broadly, a read-out of living cells in per cent, often relative to untreated cells – in assay [1] is 88.5%; in assay [3], 88.5% (inactive); in assay [4] it was 80.8% (inactive); in [5], 83.8% (inactive); in assay [6] (setting [16]), 84.3%; in assay [6] (setting [17]), 83.8%. Further, the viability is 92.3% (inactive) in assay [12] and 87.5% (inactive) in assay [13]. For the same compound, the Her2 level in [2] is 108% (inactive). Besides, the differential viability (reversal) in assay [6] (H69AR cells + 2 uM doxorubicin) is -0.43% (inactive). Also, the inhibition (as a rule, the change of the read-out against control, counted positive when it falls) in [7] was 0.9% (inactive); in assay [8], -5% (inactive); in assay [14], 2.82% (inactive). For the same compound, the growth inhibition was -14.8% (inactive) in assay [9] and -18.5% (inactive) in [10]. For the same compound, in assay [11], the viability increase was -4.92% (inactive). Moreover, the RAM network inhibition in [15] is 4.61% (inactive).

Take `COCCCNC(=O)CSc1ccc(Cl)cc1`: the viability in [1] was 94.5%; in assay [3], 94.5% (inactive); in [4], 81.8% (inactive); in assay [5] it was 95.3% (inactive); in assay [6] (setting [16]), 91.9%; in [6] (setting [17]), 95.3%. Besides, the viability was 106% (inactive) in [12] and 97.8% (inactive) in [13]. Also, in assay [2], the Her2 level was 85% (inactive). Also, the differential viability (reversal) in assay [6] (H69AR cells + 2 uM doxorubicin) was 3.39% (inactive). Moreover, the inhibition is 0% (inactive) in assay [7], -2.67% (inactive) in [8] and 2.25% (inactive) in assay [14]. In addition, the results for the growth inhibition in [9] and in [10] were 1.36% (inactive) and -6.93% (inactive), respectively. Besides, in assay [11], the viability increase is -1.7% (inactive). The RAM network inhibition in assay [15] was 2.53% (inactive).

Turning to `CCC(C)NC(=O)CS(=O)(=O)Cc1nc(-c2cccc(OC)c2)oc1C` (stereo not given), the viability was 80.5% in assay [1]; 80.5% (inactive) in assay [3]; 97.6% (inactive) in [4]; 91.4% (inactive) in assay [5]; 100% in assay [6] (setting [16]); 91.4% in assay [6] (setting [17]). In addition, the viability in assay [12] is 91.9% (inactive); in assay [13], 93.5% (inactive). Further, the Her2 level in [2] was 98% (inactive). In addition, the differential viability (reversal) in [6] (H69AR cells + 2 uM doxorubicin) was -8.61% (inactive). The inhibition is -2% (inactive) in assay [7], -0.66% (inactive) in assay [8] and 0.02% (inactive) in assay [14]. Further, the growth inhibition is 3.02% (inactive) in assay [9] and 9.5% (inactive) in assay [10]. In addition, the viability increase in [11] was 0.02% (inactive). Further, the RAM network inhibition in assay [15] was 3.92% (inactive).

Consider `COc1ccccc1C(=O)NCCc1nc2ccccc2n1C`, for which the viability is 118% in assay [1]; 118% (inactive) in assay [3]; 119% (inactive) in assay [4]; 101% (inactive) in [5]; 95% in assay [6] (setting [16]); 101% in assay [6] (setting [17]). The viability in assay [12] was 105% (inactive). The Her2 level in assay [2] was 83% (inactive). Besides, the differential viability (reversal) in assay [6] (H69AR cells + 2 uM doxorubicin) is 5.79% (inactive). For the same compound, the inhibition is -6.76% (inactive) in assay [7], -3.67% (inactive) in assay [8] and 2.54% (inactive) in [14]. Besides, the growth inhibition was -20.8% (inactive) in assay [9] and 0.505% (inactive) in assay [10]. Also, the viability increase in assay [11] is 0.02% (inactive). Besides, the RAM network inhibition in [15] was 5.39% (inactive).

Turning to `CCCCc1cc2c(c(NC(C)=O)n1)c(=O)oc1ccccc12`, the viability in assay [1] was 112%; in [3], 112% (inactive); in assay [4] it was 80.6% (inactive); in assay [5], 77.9% (inactive); in assay [6] (setting [16]), 86.2%; in assay [6] (setting [17]), 77.9%. The viability is 94.8% (inactive) in assay [12] and 87.8% (inactive) in assay [13]. For the same compound, the Her2 level in [2] is 99% (inactive). Also, the differential viability (reversal) in [6] (H69AR cells + 2 uM doxorubicin) was -8.33% (inactive). The inhibition in assay [7] is -3.47% (inactive); in assay [8], -4% (inactive); in assay [14], 1.68% (inactive). The growth inhibition was -9.7% (inactive) in [9] and -4.55% (inactive) in assay [10]. Moreover, the viability increase in assay [11] was -4.33% (inactive). For the same compound, the RAM network inhibition in assay [15] is 3.84% (inactive).

As for `Cc1ccc(S(=O)(=O)C(C#N)c2nc3ccccc3nc2N2CCCCC2)cc1` (stereo not given), the viability in assay [1] is 124%; in [3], 124% (inactive); in assay [4], 71.6% (inactive); in [5], 92% (inactive); in assay [6] (setting [16]), 94.7%; in assay [6] (setting [17]) it was 92%. In assay [12], the viability is 93.8% (inactive). Also, the Her2 level in [2] was 99.5% (inactive). The differential viability (reversal) in [6] (H69AR cells + 2 uM doxorubicin) is -2.64% (inactive). Besides, the figures for the inhibition in assay [7], in [8] and in assay [14] were -6.13% (inactive), 3.65% (inactive) and 2.7% (inactive), respectively. Also, the values for the growth inhibition in assay [9] and in assay [10] were -26.9% (inactive) and 6.8% (inactive), respectively. In addition, the viability increase in assay [11] is -3.74% (inactive). For the same compound, the RAM network inhibition in assay [15] is 5.83% (inactive).

With `CCOC(=O)Cn1nc(-c2ccc(Cl)cc2)cc1N`, the viability is 78% in [1]; 78% (inactive) in [3]; 91.8% (inactive) in assay [4]; 101% (inactive) in assay [5]; 83.1% in assay [6] (setting [16]); 101% in assay [6] (setting [17]). Further, in assay [12], the viability was 102% (inactive). The Her2 level in assay [2] was 116% (inactive). Further, in [6] (H69AR cells + 2 uM doxorubicin), the differential viability (reversal) was 18% (inactive). The inhibition is -7.95% (inactive) in assay [7], -0.48% (inactive) in assay [8] and 1.88% (inactive) in [14]. Further, the growth inhibition in [9] is -8.98% (inactive); in assay [10] it was 2.33% (inactive). Besides, the viability increase in assay [11] was 0.37% (inactive). In addition, in [15], the RAM network inhibition is 5.56% (inactive).

Consider `CC(C)C(NC(=O)c1ccc(S(=O)(=O)N2CCOCC2)cc1)c1nc2ccccc2[nH]1` (stereo not given), for which the viability in assay [1] is 104%; in assay [3] it was 104% (inactive); in assay [4], 72.5% (inactive); in [5], 82.2% (inactive); in assay [6] (setting [16]), 85.2%; in assay [6] (setting [17]) it was 82.2%. In assay [12], the viability was 100% (inactive). The Her2 level in assay [2] is 94.5% (inactive). The differential viability (reversal) in assay [6] (H69AR cells + 2 uM doxorubicin) was -2.94% (inactive). In addition, the figures for the inhibition in assay [7], in [8] and in assay [14] were 1.95% (inactive), -2.95% (inactive) and 2.71% (inactive), respectively. Further, the growth inhibition was -13.7% (inactive) in assay [9] and -12.6% (inactive) in assay [10]. Besides, the viability increase in assay [11] is -5.63% (inactive). In addition, the RAM network inhibition in assay [15] was 6.44% (inactive).

As to `COC(=O)CN(c1ccc(OC)cc1)S(=O)(=O)c1ccc(OC)c(OC)c1`, the viability was 89.5% in assay [1]; 89.5% (inactive) in assay [3]; 96.5% (inactive) in [4]; 88.1% (inactive) in assay [5]; 85.3% in [6] (setting [16]); 88.1% in [6] (setting [17]). Further, the viability in [12] is 98.5% (inactive); in assay [13], 99.5% (inactive). For the same compound, the Her2 level in assay [2] is 91% (inactive). Besides, the differential viability (reversal) in [6] (H69AR cells + 2 uM doxorubicin) is 2.77% (inactive). The inhibition was -0.78% (inactive) in [7], -2.3% (inactive) in [8] and 1.75% (inactive) in assay [14]. Besides, the figures for the growth inhibition in [9] and in assay [10] were -13.7% (inactive) and -17% (inactive), respectively. In addition, in assay [11], the viability increase was -1.06% (inactive). For the same compound, the RAM network inhibition in [15] is 4.96% (inactive).

Consider `CCCSc1nc2c(cnn2-c2ccc(C)cc2)c(=O)[nH]1`, for which the viability is 93% in assay [1]; 93% (inactive) in assay [3]; 7.04% (active) in assay [4]; 19.1% (active) in assay [5]; 22.6% in [6] (setting [16]); 19.1% in assay [6] (setting [17]). Moreover, the viability in [12] was 40.5% (inactive). In addition, the Her2 level in assay [2] is 99% (inactive). Further, in [6] (H69AR cells + 2 uM doxorubicin), the differential viability (reversal) was -3.51% (inactive). Besides, the results for the inhibition in assay [7], in [8] and in assay [14] were -2% (inactive), -2.62% (inactive) and 3.78% (inactive), respectively. Besides, the growth inhibition is -8.62% (inactive) in [9] and 6.35% (inactive) in assay [10]. Moreover, the viability increase in assay [11] was -8.01% (inactive). The RAM network inhibition in [15] is 4.52% (inactive).

Source of the values: PubChem BioAssay.
